# Measured values: PubChem BioAssay (NCATS)
# Results filed as inconclusive are left out. A number with no mark means an inactive call. The list shows a part of the results. Active and inactive are the calls of the source. Unless noted, calls follow the shape of the dose curve; as a rule, active = well fitted curve in the direction sought with a large enough effect; inconclusive = small, poorly fitted or top-dose-only effect, or another doubt; inactive = no such curve, though single readings can be large; an effect the other way counts as inactive or inconclusive.
# How the values were obtained:
# [1] = qHTS assay for small molecule agonists of the antioxidant response element (ARE) signaling pathway (AID 651741; active = well fitted activation curve with a large enough effect in the signal ratio; the % refers to the signal ratio; also: potency is read from the fitted curve at half-maximal effect; as to activation: % of control where 0% means no effect)
# Procedure, shortened: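 Stably integrated ARE-beta-lactamase reporter HepG2 cells; 16 h compound incubation, 37 C; LiveBLAzer FRET substrate 2 h at room temperature; fluorescence intensity.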
# [2] = biological target: Glucocorticoid receptor (Homo sapiens) (UniProt P04150); experiment: qHTS assay for small molecule antagonists of glucocorticoid receptor signaling (AID 588533; active = well fitted inhibition curve with a large enough effect in the signal ratio, with a control signal flat, not every such curve was filed as active; the % refers to the signal ratio;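 also: cells stimulated with 2 nM dexamethasone as agonist; % is scaled to controls: 0 for no effect and ±100 for the full control effect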)
# Sequence of Glucocorticoid receptor (Homo sapiens) (P04150 whole entry, looked up): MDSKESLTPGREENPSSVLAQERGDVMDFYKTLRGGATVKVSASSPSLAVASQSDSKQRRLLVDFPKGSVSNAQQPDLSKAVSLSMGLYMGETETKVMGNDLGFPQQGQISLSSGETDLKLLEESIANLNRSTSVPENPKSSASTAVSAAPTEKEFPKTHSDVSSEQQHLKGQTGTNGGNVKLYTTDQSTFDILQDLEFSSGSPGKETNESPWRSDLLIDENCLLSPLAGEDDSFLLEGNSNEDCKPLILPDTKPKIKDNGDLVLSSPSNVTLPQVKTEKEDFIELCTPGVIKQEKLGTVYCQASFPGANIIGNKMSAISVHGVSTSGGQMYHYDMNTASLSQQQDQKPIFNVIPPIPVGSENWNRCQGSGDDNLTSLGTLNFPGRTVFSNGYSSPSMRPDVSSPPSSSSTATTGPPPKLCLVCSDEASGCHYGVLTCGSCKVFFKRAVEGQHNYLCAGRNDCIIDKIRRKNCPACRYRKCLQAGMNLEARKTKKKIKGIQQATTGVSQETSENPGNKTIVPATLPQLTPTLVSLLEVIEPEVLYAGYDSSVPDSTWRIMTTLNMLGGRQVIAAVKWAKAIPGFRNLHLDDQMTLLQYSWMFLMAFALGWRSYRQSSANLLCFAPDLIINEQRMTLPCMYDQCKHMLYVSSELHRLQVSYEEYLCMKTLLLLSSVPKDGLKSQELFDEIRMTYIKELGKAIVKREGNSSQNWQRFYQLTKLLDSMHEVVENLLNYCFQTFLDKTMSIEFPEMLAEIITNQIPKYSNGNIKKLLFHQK
# Procedure, shortened: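 Antagonist-mode qHTS: compound titrations added to GRE-bla HeLa cells, then dexamethasone 2 nM final; 18 h, 37 C. CCF4 FRET fluorescence normalized to dexamethasone and DMSO; IC50 from Hill fit.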
# [3] = biological target: Thyroid hormone receptor beta (Homo sapiens) (UniProt P10828); experiment: qHTS assay for small molecule antagonists of thyroid hormone receptor beta signaling (AID 588547; active = well fitted inhibition curve with a large enough effect in the signal ratio, with a control signal flat, not every such curve was filed as active; the % refers to the signal ratio;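 also: cells stimulated with 0.4 nM T3 agonist during compound exposure; series mostly up to about 77 µM; % is scaled to controls: 0 for no effect and ±100 for the full control effect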); conditions: TR-UAS-bla HEK293, beta-lactamase ratio, antagonist mode, 18 h
# Sequence of Thyroid hormone receptor beta (Homo sapiens) (P10828 whole entry, looked up): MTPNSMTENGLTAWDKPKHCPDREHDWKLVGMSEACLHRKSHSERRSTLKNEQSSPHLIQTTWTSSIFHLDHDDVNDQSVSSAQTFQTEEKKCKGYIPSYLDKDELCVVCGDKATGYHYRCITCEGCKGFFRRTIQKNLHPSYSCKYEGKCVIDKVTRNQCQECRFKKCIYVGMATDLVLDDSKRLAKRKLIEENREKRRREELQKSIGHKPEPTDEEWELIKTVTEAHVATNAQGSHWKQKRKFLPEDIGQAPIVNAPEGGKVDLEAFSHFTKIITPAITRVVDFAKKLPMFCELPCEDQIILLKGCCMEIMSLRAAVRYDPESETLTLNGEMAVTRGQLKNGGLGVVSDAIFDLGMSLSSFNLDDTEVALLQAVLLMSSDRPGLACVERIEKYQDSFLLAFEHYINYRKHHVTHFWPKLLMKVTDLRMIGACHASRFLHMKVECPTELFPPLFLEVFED
# Procedure, shortened: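 TR-UAS-bla GripTite HEK293 cells in 2% charcoal/dextran FBS medium; compounds 0.59 nM to 92 uM with T3 at 0.4nM final, 18 h at 37 C. Beta-lactamase read by CCF4 fluorescence (460/530 nm); Hill fits gave IC50 and efficacy.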
# [4] = qHTS assay for small molecule activators of the nuclear factor-kappa B (NF-kB) signaling pathway (AID 651749; active = well fitted activation curve with a large enough effect in the signal ratio; the % refers to the signal ratio; also: series mostly up to about 77 µM; % of control where 0% means no effect); conditions: NF-kB-bla ME-180 cells, beta-lactamase FRET ratio, 16 h; activation: active compounds read high
# Procedure, shortened: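 In this qHTS format, compounds acting as activators increase NF-kB-driven beta-lactamase in ME-180 cells, measured as disrupted FRET after 16 hr exposure at 37C and 5% CO2.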
# [5] = biological target: Peroxisome proliferator-activated receptor delta (Homo sapiens) (UniProt Q03181); experiment: qHTS assay for small molecule antagonists of peroxisome proliferator-activated receptor delta signaling (AID 588535; active = well fitted inhibition curve with a large enough effect in the signal ratio, with a control signal flat, not every such curve was filed as active; the % refers to the signal ratio)
# Sequence of Peroxisome proliferator-activated receptor delta (Homo sapiens) (Q03181 whole entry, looked up): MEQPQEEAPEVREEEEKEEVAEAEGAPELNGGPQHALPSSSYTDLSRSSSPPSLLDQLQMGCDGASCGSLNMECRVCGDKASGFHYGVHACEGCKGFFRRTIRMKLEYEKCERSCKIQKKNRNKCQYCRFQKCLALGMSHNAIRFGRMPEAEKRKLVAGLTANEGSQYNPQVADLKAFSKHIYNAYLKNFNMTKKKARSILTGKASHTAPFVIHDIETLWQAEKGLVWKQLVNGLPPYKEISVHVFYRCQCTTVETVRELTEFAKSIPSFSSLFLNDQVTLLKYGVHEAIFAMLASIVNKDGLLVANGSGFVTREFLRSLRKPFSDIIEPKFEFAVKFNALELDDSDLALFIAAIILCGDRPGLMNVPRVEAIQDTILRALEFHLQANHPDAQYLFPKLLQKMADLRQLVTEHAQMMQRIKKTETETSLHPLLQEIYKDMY
# Procedure, shortened: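 Fluorescence from CCF4-loaded GeneBLAzer PPAR-delta-UAS-bla HEK293T cells (2 hrs RT loading) quantified reporter inhibition after an 18 hr, 37 C compound exposure across a titration.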
# [6] = biological target: DNA polymerase iota (Homo sapiens) (UniProt Q9UNA4); experiment: qHTS for Inhibitors of Polymerase Iota: Confirmatory Assay for Cherry-picked Compounds (AID 720496); conditions: Pol iota primer extension, TAMRA/BHQ fluorescence; also: potency is read from the fitted curve at half-maximal effect
# Sequence of DNA polymerase iota (Homo sapiens) (Q9UNA4 whole entry, looked up): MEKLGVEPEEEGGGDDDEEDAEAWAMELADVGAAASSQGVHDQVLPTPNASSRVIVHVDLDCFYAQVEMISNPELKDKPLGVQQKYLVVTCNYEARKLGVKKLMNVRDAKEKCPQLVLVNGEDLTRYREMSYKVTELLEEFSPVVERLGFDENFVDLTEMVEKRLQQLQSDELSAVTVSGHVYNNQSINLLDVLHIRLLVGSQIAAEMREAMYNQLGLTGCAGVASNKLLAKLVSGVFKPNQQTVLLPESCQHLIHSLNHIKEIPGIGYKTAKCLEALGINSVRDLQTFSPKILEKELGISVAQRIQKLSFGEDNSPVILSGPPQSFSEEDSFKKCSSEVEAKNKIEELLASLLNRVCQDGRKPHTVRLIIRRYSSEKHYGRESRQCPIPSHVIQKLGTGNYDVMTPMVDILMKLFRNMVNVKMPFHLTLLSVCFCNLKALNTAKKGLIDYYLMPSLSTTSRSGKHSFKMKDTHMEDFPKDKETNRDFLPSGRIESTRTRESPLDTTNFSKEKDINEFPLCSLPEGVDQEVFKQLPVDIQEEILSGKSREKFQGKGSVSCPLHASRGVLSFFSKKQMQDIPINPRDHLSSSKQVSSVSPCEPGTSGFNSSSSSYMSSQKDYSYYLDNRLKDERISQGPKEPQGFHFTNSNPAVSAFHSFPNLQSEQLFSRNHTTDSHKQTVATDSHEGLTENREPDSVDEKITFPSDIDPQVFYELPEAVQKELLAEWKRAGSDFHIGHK
# Procedure, shortened: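 Kinetic fluorescence, 0 → 10 min, ex 525/em 598 nm. Pol iota 10 nM, 15 min RT preincubation with compound, then 50 nM (final) TAMRA/BHQ-2 primer-template substrate.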
# [7] = biological target: Bifunctional 3'-5' exonuclease/ATP-dependent helicase WRN (Homo sapiens) (UniProt Q14191); experiment: qHTS for Inhibitors of WRN Helicase: Confirmatory Assay for Cherry-picked Compounds. (AID 720497); also: series mostly up to about 57 µM; nearly all actives have a fitted effect of over 65% in size
# Sequence of Bifunctional 3'-5' exonuclease/ATP-dependent helicase WRN (Homo sapiens) (Q14191 whole entry, looked up): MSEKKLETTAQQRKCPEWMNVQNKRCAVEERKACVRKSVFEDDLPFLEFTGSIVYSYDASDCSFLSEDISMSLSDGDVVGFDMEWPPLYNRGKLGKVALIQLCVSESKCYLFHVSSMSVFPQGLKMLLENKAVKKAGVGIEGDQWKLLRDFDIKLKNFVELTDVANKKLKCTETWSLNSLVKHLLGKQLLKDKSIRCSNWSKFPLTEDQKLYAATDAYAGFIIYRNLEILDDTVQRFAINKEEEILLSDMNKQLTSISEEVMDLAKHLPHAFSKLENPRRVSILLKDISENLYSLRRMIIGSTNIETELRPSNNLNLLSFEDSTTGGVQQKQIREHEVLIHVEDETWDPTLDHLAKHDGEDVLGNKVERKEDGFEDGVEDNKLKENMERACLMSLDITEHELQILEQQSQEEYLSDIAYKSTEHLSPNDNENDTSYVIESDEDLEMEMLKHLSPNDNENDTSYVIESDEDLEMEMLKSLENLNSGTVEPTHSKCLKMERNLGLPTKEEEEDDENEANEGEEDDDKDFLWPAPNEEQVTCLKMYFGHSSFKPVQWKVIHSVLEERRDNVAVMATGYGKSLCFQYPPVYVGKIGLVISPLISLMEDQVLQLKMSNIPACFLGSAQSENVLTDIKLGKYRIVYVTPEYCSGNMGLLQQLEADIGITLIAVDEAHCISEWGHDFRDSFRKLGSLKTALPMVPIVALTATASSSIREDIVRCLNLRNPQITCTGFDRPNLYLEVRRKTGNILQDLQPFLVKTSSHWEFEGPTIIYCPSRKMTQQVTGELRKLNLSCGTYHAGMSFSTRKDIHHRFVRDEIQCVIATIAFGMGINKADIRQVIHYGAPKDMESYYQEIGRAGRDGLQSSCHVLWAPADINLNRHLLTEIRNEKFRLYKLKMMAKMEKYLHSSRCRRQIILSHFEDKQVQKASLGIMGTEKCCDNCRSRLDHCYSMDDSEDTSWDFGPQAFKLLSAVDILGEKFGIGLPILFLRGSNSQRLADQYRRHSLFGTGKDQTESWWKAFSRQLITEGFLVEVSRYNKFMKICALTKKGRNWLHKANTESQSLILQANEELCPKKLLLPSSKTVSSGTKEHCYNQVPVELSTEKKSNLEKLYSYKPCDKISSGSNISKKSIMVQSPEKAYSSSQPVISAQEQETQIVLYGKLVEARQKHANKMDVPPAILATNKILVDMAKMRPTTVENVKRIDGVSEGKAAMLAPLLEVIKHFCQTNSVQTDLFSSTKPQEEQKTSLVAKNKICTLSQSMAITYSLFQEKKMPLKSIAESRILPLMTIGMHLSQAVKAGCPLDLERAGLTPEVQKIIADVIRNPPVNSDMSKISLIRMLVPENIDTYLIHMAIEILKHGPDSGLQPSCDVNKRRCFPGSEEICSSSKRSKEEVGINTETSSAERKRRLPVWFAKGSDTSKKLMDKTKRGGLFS
# Procedure, shortened: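 Kinetic fluorescence helicase read-out (525 nm excitation, 598 nm emission) on a forked duplex substrate at 100 nM with 2 mM ATP. Enzyme: 20 nM WRN, exposed to compound for 15 min at room temperature. Responses normalized to buffer-only and positive-control wells.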
# [8] = biological target: DNA polymerase eta (Homo sapiens) (UniProt Q9Y253); experiment: qHTS for Inhibitors of Polymerase Eta: Confirmatory Assay for Cherry-picked Compounds (AID 720502); conditions: Pol eta primer extension, TAMRA/BHQ fluorescence, 10 min; also: potency is read from the fitted curve at half-maximal effect
# Sequence of DNA polymerase eta (Homo sapiens) (Q9Y253 whole entry, looked up): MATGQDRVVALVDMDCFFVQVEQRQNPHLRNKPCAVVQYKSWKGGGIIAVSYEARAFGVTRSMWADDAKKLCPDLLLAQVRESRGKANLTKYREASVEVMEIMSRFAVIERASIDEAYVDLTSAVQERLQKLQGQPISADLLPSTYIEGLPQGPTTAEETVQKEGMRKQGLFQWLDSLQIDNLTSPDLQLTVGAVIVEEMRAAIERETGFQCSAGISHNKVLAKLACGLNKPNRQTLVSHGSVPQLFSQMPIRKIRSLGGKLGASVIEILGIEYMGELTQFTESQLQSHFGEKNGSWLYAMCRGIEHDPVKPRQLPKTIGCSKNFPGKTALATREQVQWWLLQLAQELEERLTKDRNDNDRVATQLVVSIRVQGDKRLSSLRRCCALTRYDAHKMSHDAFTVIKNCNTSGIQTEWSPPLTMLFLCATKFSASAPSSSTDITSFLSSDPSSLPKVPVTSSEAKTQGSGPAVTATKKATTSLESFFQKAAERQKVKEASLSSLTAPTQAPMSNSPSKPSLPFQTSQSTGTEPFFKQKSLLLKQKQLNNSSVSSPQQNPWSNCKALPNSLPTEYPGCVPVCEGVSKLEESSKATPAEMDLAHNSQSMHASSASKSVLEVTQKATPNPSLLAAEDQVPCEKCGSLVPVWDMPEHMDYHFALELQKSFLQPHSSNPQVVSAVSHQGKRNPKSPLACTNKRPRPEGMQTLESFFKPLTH
# Procedure, shortened: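 Plates with 10 nM enzyme and compound stood 15 min at room temperature before substrate addition (50 nM final). Displacement of the TAMRA reporter from the BHQ-2 template was tracked for 10 min.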
# [9] = qHTS for Inhibitors of the vitamin D receptor (VDR): Hit Validation using a Texas Red Assay (AID 602201); also: potency is read from the fitted curve at half-maximal effect
# Procedure, shortened: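 Fluorescence polarization with 1.5 uM VDR-LBD, LG19078 and 7 nM Texas Red (final). After 2 hours at ambient temperature, read at Ex 595 nm/Em 615 nm.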
smiles,measurement,setting,value
CCNc1nc(NC(C)CC)nc(OC)n1 (stereo unspecified),Potency,[1],inactive
CCCCCCCCCCCCN,Potency,[2],inactive
same,activity change % (negative = inhibition),[3],-7.43%
same,Potency,[1],inactive
same,activation,[4],-1.82%
CCOC(=O)C(C)Oc1ccc(Oc2nc3ccc(Cl)cc3o2)cc1 (stereo unspecified),Potency,[2],inactive
same,Potency,[5],inactive
same,activation,[4],2.54%
CC(C)(N=C=O)c1cccc(C(C)(C)N=C=O)c1,Potency,[2],inactive
same,activity change % (negative = inhibition),[3],-9.67%
same,Potency,[1],inactive
same,activation,[4],-0.946%
C=C(C)C(=O)OCCC[Si](Cl)(Cl)Cl,Potency,[2],inactive
same,Potency,[5],inactive
same,activation,[4],-0.259%
Nc1ccc(Nc2ccccc2)cc1,Potency,[2],inactive
same,Potency,[1],30.6 µM (active)
same,activation,[4],0.195%
C=C(C)C(=O)OCCOCCOCCOC(=O)C(=C)C,Potency,[2],inactive
same,activity change % (negative = inhibition),[3],-12.3%
same,Potency,[1],inactive
same,activation,[4],-1.62%
C=CCOc1nc(OCC=C)nc(OCC=C)n1,Potency,[5],inactive
same,activity change % (negative = inhibition),[3],11.9%
same,activation,[4],0.86%
COC(=O)c1ccc(CNS(C)(=O)=O)cc1S(=O)(=O)NC(=O)Nc1nc(OC)cc(OC)n1,Potency,[2],inactive
same,activation,[4],1.5%
Oc1ccc(Nc2ccccc2)cc1,Potency,[2],inactive
same,activity change % (negative = inhibition),[3],-3.3%
same,activation,[4],-2.8%
CCCCCOC(=O)COc1cc(N2C(=O)C3=C(CCCC3)C2=O)c(F)cc1Cl,Potency,[2],inactive
same,activity change % (negative = inhibition),[3],4.65%
CS(=O)(=O)c1ccc(Cl)cc1,Potency,[2],inactive
same,activity change % (negative = inhibition),[3],-10.2%
CC(=O)N(C1=C(Cl)C(=O)c2ccccc2C1=O)c1ccc(C(=O)O)cc1,Potency,[6],67 µM (active)
same,Potency,[7],inactive
same,Potency,[8],26.9 µM (active)
COC(=O)/C=C\C(=O)Nc1cccc([N+](=O)[O-])c1,Potency,[7],inactive
CCN(CC)c1ccc(NC(=O)c2ccccc2)cc1S(=O)(=O)Nc1ccccc1OC,Potency,[9],10 µM (active)
O=C(Cc1ccccc1Cl)NC1(O)C(=O)c2ccccc2C1=O,Potency,[9],inactive
Cc1ccc(S(=O)(=O)CCC(=O)c2cccc([N+](=O)[O-])c2)cc1,Potency,[9],3.55 µM (active)
CNc1ccc(Br)cc(C(=O)/C=C/c2cccc(Cl)c2Cl)c1=O,Potency,[9],3.55 µM (active)
NC(=O)COc1ccc(C(=O)/C=C2/C(=O)Nc3ccccc32)cc1,Potency,[9],inactive
COC(=O)/C=c1/sc2nc3ccccc3n2c1=O,Potency,[9],8.91 µM (active)
Cc1cc(C(C2C(=O)CC(C)(C)CC2=O)C2C(=O)CC(C)(C)CC2=O)cc(C)c1OC(F)F,Potency,[9],inactive
S=C(NNc1ccnc2cc(Cl)ccc12)Nc1ccccc1Cl,Potency,[9],14.1 µM (active)
CCCOc1ccc(/C=C2/C(=O)ON=C2C)cc1OCC,Potency,[9],15.8 µM (active)
COc1ccc(N2C(=O)C(Cl)=C(Oc3cccc(OC)c3)C2=O)cc1,Potency,[9],2.82 µM (active)
CCN(CC)S(=O)(=O)c1cc(NC(=O)c2ccc3c(c2)NC(=O)C(C)S3)ccc1C (stereo unspecified),Potency,[9],inactive
C#CCOc1c(Cl)cc(/C=C2/C(=O)ON=C2C)cc1OCC,Potency,[9],15.8 µM (active)
CCOC(=O)/C(C#N)=C1\C(=O)N(Cc2ccccc2)c2ccccc21,Potency,[9],inactive
CN(C)c1ccc(C=Nc2ccc(N(C)C)cc2)cc1,Potency,[9],17.8 µM (active)
O=C1OC(NC(=O)c2ccccc2)C(n2cc(CO)nn2)=C1Cl (stereo unspecified),Potency,[9],inactive
O=C(CCCSc1ccc(Cl)cc1)Nc1cc(S(=O)(=O)N2CCOCC2)ccc1O,Potency,[9],7.94 µM (active)
O=C1C(=O)c2c(C(=O)c3ccccc3)coc2-c2ccccc21,Potency,[9],inactive
CC(C)(C)c1cc(=O)n(-c2ccccc2)[nH]1,Potency,[9],12.6 µM (active)
COc1cc(/C=C2\C(=O)ON=C2c2ccc(Cl)cc2)ccc1O,Potency,[9],3.55 µM (active)
O=[N+]([O-])c1ccc(C2=Nn3c(Cn4nnc5ccccc54)nnc3SC2)cc1,Potency,[9],25.1 µM (active)
CC(=O)C1=C(c2ccc(Br)cc2)C(=O)c2ccccc2C1=O,Potency,[9],3.55 µM (active)
O=[S@]1Oc2ccccc2-c2ccccc21,Potency,[9],inactive
CN1CCN(C(=O)c2sc(=S)n(-c3ccccc3)c2N)CC1,Potency,[9],inactive
COc1cccc(/C=C2\C(=O)N(c3cccc(C)c3)C(=O)c3ccccc32)c1,Potency,[9],14.1 µM (active)
O=S1(=O)C=C(Sc2nnc(-c3ccccc3)o2)c2ccccc21,Potency,[9],3.16 µM (active)
N#Cc1ccc(/C=C/C(=O)c2cccnc2)cc1,Potency,[9],inactive
O=C(Oc1ccccc1/C=C\C(=O)c1cc2ccccc2o1)c1ccccc1,Potency,[9],8.91 µM (active)
CCCNC(=O)c1nnsc1S(=O)c1ccc(Cl)cc1 (stereo unspecified),Potency,[9],3.16 µM (active)
C=CCOc1c(Br)cc(/C=C2/C(=O)ON=C2C)cc1OC,Potency,[9],inactive
O=S(=O)(/N=C(\Sc1ccc(Cl)cc1)c1ccccc1)c1ccccc1,Potency,[9],35.5 µM (active)
O=C(O)CCNc1ccc(NCCC(=O)O)c2c1C(=O)c1ccccc1C2=O,Potency,[9],8.91 µM (active)
CCN(CC)S(=O)(=O)c1ccc(O)c(NS(=O)(=O)c2ccccc2F)c1,Potency,[9],inactive
NS(=O)(=O)c1ccc(NC(=O)c2nc(S(=O)(=O)Cc3ccccc3F)ncc2Cl)cc1,Potency,[9],3.16 µM (active)
[O-]/[N+](=C\c1ccccc1)c1ccc(Br)cc1,Potency,[9],inactive
O=C(/C=C/c1ccccc1Cl)c1cccnc1,Potency,[9],inactive
O=[N+]([O-])c1c(Nc2ccc(O)cc2)cc(Cl)c2nonc12,Potency,[9],3.16 µM (active)
O=C(/C(=C/c1ccncc1)n1ccnc1)c1ccc(Cl)cc1Cl,Potency,[9],14.1 µM (active)
Cc1nnc(NC(=O)c2nc(S(=O)(=O)Cc3ccccc3)ncc2Cl)s1,Potency,[9],22.4 µM (active)
